The results in this text go back to PubChem BioAssay.

For test [1], the system named is XIP peptide (Xip251-270) binding. Kind of test: XIP fragment 251-270 binding compounds – biochemical, small-molecule microarray, fluorescence 635/667 nm, 0.1 µg/mL protein, primary screen (AID 1182). The settings on record: fluorescent protein binding, 635 nm, higher = more signal, called active from +8 up or from −8 down.
A further test relates to XIP peptide (Xip251-270). Nature of the test: compounds binding XIP fragment 251-270 – biochemical, small-molecule microarray, fluorescence 635/667 nm, 0.5 µg/mL protein, primary screen (AID 1183). The settings on record: fluorescence 635 nm, higher = more signal.
The nature of test [2]: blood-stage malaria parasite viability loss – strain 3D7, DAPI fluorescence, 100 nL, primary screen (AID 1184).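 Also: parasites grown inside human red blood cells in medium with human serum.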 The settings on record: P. falciparum 3D7 growth, 3 d, higher = more signal.
Test [3] deals with Homeobox protein Hox-A13 (Mus musculus) (UniProt Q62424). Kind of test: disruptors of Hoxa13 oligonucleotide interaction – biochemical, fluorescence polarization, labeled oligonucleotide, primary screen (AID 1185). The note with it: Hoxa13:DNA binding, 15 min, higher = more signal, called active from +8 up or from −8 down. (In general: In fluorescence polarisation assays a small probe gives low polarisation when free and higher when bound to something large.)

Test [4] is described as follows: blockers of DNA damage checkpoint Chk1 activation – imaging, HeLa, hydroxyurea, phospho-Chk1 antibody, percent positive cells, primary screen (AID 1186). The settings on record: hydroxyurea-induced phospho-Chk1 immunofluorescence imaging, higher = more signal.
A short description of test [5]: blockers of DNA damage checkpoint Chk1 activation – imaging, HeLa, hydroxyurea, phospho-Chk1 nuclear intensity, primary screen (AID 1187). The settings on record: hydroxyurea-induced phospho-Chk1 immunofluorescence imaging, higher = more signal.

Calls of active or inactive are those of the source. Unless noted, no rule for the calls is given here.

Chain of Homeobox protein Hox-A13 (Mus musculus) (Q62424 whole entry, looked up): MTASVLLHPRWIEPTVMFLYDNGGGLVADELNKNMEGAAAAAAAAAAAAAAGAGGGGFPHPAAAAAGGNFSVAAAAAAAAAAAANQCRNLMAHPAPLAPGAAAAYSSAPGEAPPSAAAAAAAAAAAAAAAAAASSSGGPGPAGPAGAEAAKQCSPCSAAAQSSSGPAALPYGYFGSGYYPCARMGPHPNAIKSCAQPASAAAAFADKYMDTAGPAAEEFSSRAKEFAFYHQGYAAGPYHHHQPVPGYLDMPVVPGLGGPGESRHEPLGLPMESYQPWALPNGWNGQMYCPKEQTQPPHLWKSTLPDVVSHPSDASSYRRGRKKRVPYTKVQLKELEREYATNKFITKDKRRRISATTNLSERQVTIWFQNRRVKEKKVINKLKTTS

Regarding `CC(=O)Nc1cc(Br)ccc1C(=O)O`, the composite z-score in test [1] is 1.16 (inactive); in the test on XIP peptide (Xip251-270) it was 0.53. The z-score in test [2] is 1.96; in test [3], 0.273 (inactive); in test [4], 0.1 (inactive); in test [5], 0.0714 (inactive).

`O=C1C[C@@](C(=O)NC2CC2)(c2ccc([N+](=O)[O-])cc2)[C@@H](c2ccc(CO)cc2)N1CC12CC3CC(CC(C3)C1)C2`: the composite z-score in test [1] was -0.181 (inactive); in the test on XIP peptide (Xip251-270) it was 0.611. For the same molecule, the z-score in test [2] is -0.909; in test [3], -5.08 (inactive); in test [4] it was -0.635 (inactive); in test [5] it was -0.617 (inactive).

On to `CC(C)NC(=O)[C@@H]1c2ccccc2C(=O)N(Cc2ccccc2Cl)[C@H]1c1ccc(CO)cc1`, for which the figures for the composite z-score (in test [1]; in the test on XIP peptide (Xip251-270)) were 0.989 (inactive) and 0.719, respectively. Besides, the z-score is -0.842 in test [2], -3.24 (inactive) in test [3], 0.323 (inactive) in test [4] and 0.667 (inactive) in test [5].

`C[C@H]1NC(=O)[C@H](Cc2ccccc2)NC(=O)[C@@]23C(=O)N[C@@H](Cc4ccccc4)C2[C@H](C)[C@@]2(C)O[C@H]2C3/C=C/C/C=C\CNC1=O` (stereo partly specified): the results for the composite z-score (in test [1]; in the test with XIP peptide (Xip251-270)) were -0.325 (inactive) and -1.16, respectively. The z-score is -1.45 in test [2], -5.77 (inactive) in test [3], -0.227 (inactive) in test [4] and 0.0899 (inactive) in test [5].

For the molecule `NCCCCCNC(=O)[C@H]1C[C@H]2C(=O)NCC(=O)N2[C@H]1c1cccc(OCCO)c1`, the composite z-score in test [1] is 0.228 (inactive); in the test on XIP peptide (Xip251-270) it was 0.781. Further, the z-score in test [2] was 0.222; in test [3], -1.68 (inactive); in test [4], 0.0838 (inactive); in test [5] it was 0.179 (inactive).

Regarding `C=CCC(OC(C)=O)[C@@H]1[C@@H](N(Cc2cc3ccccc3o2)C(=O)c2ccc(C)cc2)c2cc(OCCCO)ccc2N1C(=O)c1ccc2ccccc2c1` (stereo partly specified), the values for the composite z-score (in test [1]; with XIP peptide (Xip251-270)) were -0.014 (inactive) and -0.152, respectively. The z-score in test [2] is -0.585; in test [3], -1.33 (inactive); in test [4], -0.252 (inactive); in test [5], 0.0758 (inactive).

`C[C@]1(C(=O)NCc2ccccc2)c2ccccc2C(=O)N(Cc2ccc(OC(F)(F)F)cc2)[C@H]1c1ccc(CO)cc1`: the values for the composite z-score (in test [1]; with XIP peptide (Xip251-270)) were 0.379 (inactive) and 0.317, respectively. Also, the z-score is -2.01 in test [2], -3.67 (inactive) in test [3], -0.347 (inactive) in test [4] and -0.341 (inactive) in test [5].

As for `[N-]=[N+]=NCc1ccccc1C[C@]1(C(=O)O)N=C(c2ccc(OCCCO)cc2)O[C@H]1c1ccccc1`, the composite z-score was 1.06 (inactive) in test [1] and 0.228 with XIP peptide (Xip251-270). In addition, the z-score is -0.296 in test [2], -5.85 (inactive) in test [3], 0.109 (inactive) in test [4] and 0.0605 (inactive) in test [5].

Regarding `COc1ccc(C(O)C2C=CC3C(=O)NC(=O)C3N2Nc2ccccn2)cc1OCc1ccccc1` (stereo unspecified), the composite z-score in test [1] was 0.816 (inactive); with XIP peptide (Xip251-270) it was -0.0026. For the same molecule, the z-score in test [2] is -0.235; in test [3] it was -2.68 (inactive); in test [4], 0.682 (inactive); in test [5], 0.581 (inactive).

Regarding `CC(C)CNC(=O)[C@@H]1c2ccccc2C(=O)N(Cc2cc(C(F)(F)F)cc(C(F)(F)F)c2)[C@H]1c1ccc(CO)cc1`, the composite z-score in test [1] was -0.133 (inactive); with XIP peptide (Xip251-270), -0.308. In addition, the z-score in test [2] was -1.2; in test [3], -1.46 (inactive); in test [4], -0.236 (inactive); in test [5], 0.21 (inactive).

For `O=C1O[C@@H](c2ccccc2)[C@@H](c2ccccc2)N2[C@@H](c3ccccc3OCCO)[C@]3(C(=O)Nc4ccc(C#CC5(O)CCCCCC5)cc43)[C@@H](C(=O)Nc3nc4ccccc4s3)[C@H]12`, the composite z-score in test [1] is 0.0985 (inactive); in the test with XIP peptide (Xip251-270), 0.626. Moreover, the z-score in test [2] is -2.16; in test [3], 2.1 (inactive); in test [4], 0.329 (inactive); in test [5] it was 0.288 (inactive).

`CC(C)(C)OC(=O)CC[C@]1(C(=O)N2CCCCC2)N=C(c2ccc(OCCCO)cc2)O[C@H]1c1ccccc1N=[N+]=[N-]`: the composite z-score in test [1] is 0.282 (inactive); in the test with XIP peptide (Xip251-270), 0.71. Further, the z-score in test [2] is -1.75; in test [3], -2.92 (inactive); in test [4] it was -0.0036 (inactive); in test [5] it was 0.212 (inactive).

For `CCCCC(CC)C(O)C1C=CC2C(=O)N(c3ccccc3)C(=O)C2N1Nc1ccccc1` (stereo unspecified), the composite z-score in test [1] was -0.147 (inactive); in the test with XIP peptide (Xip251-270), 0.216. Besides, the z-score in test [2] was -0.392; in test [3], -1.89 (inactive); in test [4] it was -0.335 (inactive); in test [5], -0.23 (inactive).

Turning to `CCCN1C(=O)[C@@]2(CCC(=O)OC(C)(C)C)N=C(c3ccc(OCCCO)cc3)O[C@H]2c2ccccc21`, the results for the composite z-score (in test [1]; in the test with XIP peptide (Xip251-270)) were 0.317 (inactive) and 0.563, respectively. For the same molecule, the z-score in test [2] was -2.31; in test [3], -3.53 (inactive); in test [4], -0.0458 (inactive); in test [5], 0.261 (inactive).

As to `COCCOC(=O)N1C(=O)[C@@]2(c3cc(C#CCC(C(=O)OC)C(=O)OC)ccc31)[C@H](c1ccc(O)cc1)N1[C@H](c3ccccc3)[C@H](c3ccccc3)OC(=O)[C@H]1[C@@H]2C(N)=O`, the composite z-score was 1.39 (inactive) in test [1] and 0.619 in the test with XIP peptide (Xip251-270). Further, the z-score in test [2] is -0.486; in test [3], -3.8 (inactive); in test [4], 0.676 (inactive); in test [5] it was 0.98 (inactive).

For `O=C(CS)NCCCCCCNC(=O)[C@H]1C[C@H]2C(=O)NCC(=O)N2[C@H]1c1ccc(O)cc1`, the composite z-score is 0.545 (inactive) in test [1] and 0.832 with XIP peptide (Xip251-270). Further, the z-score was 0.509 in test [2], -2.43 (inactive) in test [3], 0.419 (inactive) in test [4] and 0.37 (inactive) in test [5].
